Screening results (PubChem)
Only a selection was taken, and hits are over-represented in it overall.
CBX7 inh – CBX7 inhibition, primary AlphaScreen | O95931 | AlphaScreen His6-CBX7 / biotin-H3K27me3 peptide binding; hits give low values | normalised signal (fraction of DMSO) (test concentration not listed) | 66,000 compounds, 1.1% hits | AID 1224903; in the data active means normalised signal below about 0.5
Target sequence (O95931 whole entry, looked up): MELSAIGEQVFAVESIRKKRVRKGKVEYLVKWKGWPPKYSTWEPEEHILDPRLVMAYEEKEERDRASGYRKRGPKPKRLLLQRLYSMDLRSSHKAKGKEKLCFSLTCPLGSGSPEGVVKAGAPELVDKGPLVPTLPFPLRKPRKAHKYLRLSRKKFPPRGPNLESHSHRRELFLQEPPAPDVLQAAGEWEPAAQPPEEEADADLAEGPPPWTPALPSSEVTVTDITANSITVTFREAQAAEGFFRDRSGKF
The depositor's hits bear a star.

SMILES	CBX7 inh
COc1ccc2[nH]c(C)c(CCNCc3ccc(OC(F)(F)F)cc3)c2c1	0.42*
CC(C)CC1N=C(c2ccccc2)c2ccccc2N(CC(=O)NCCC2=CCCCC2)C1=O (stereo not given)	0.87
COc1ccc2[nH]c(C)c(CCNCc3ccc(F)cc3F)c2c1	0.51
COc1ccc(-n2nnnc2C2(NCCc3c(C)[nH]c4c(Cl)ccc(Cl)c34)CCCCC2)cc1	0.74
COc1ccc(C2SCC(=O)N(C)c3c2c(C)nn3C)cc1OC (stereo not given)	1.1
COc1ccc2[nH]c(C)c(CCNCc3ncc[nH]3)c2c1	0.18*
COc1ccc2[nH]c(C)c(CCNCc3ccc(F)cc3)c2c1	0.5
COc1ccc2[nH]c(C)c(CCNCc3cccc(F)c3)c2c1	0.51
COc1ccc(F)c(CNCCc2c(C)[nH]c3ccc(OC)cc23)c1	0.37*
O=C(CN1C(=O)CN=C(c2ccccc2)c2cc(Cl)ccc21)Nc1ccc(F)c(Cl)c1	0.89
COc1ccc2[nH]c(C)c(CCNCc3ccc4ccccc4n3)c2c1	0.55
CCOc1cc(CNCCc2c(C)[nH]c3ccc(OC)cc23)ccc1OC	0.72
O=C1CN=C(c2cccc(Br)c2)c2cc(Cl)ccc2N1	0.99
CCOc1ccc(CN(CCc2ccc3c(c2)OCO3)Cc2ccccc2)cc1	1.1
COc1ccc(CNCCc2c(C)[nH]c3ccc(OC)cc23)c(F)c1	0.62
COc1ccc(C2SCC(=O)Nc3c2c(C)nn3-c2ccccc2)cc1 (stereo not given)	1
CC(=O)Oc1cccc(/C=C/c2nc3ccccc3c(=O)n2-c2ccc(F)cc2)c1	0.92
COc1ccc2[nH]c(C)c(CCNCc3cccnc3)c2c1	1.1
COc1ccc(OC)c(CNCCc2c(C)[nH]c3ccc(OC)cc23)c1	0.71
O=c1c2ccccc2nc(/C=C/c2ccc3c(c2)OCO3)n1-c1ccc(F)c(Cl)c1	1.1
Cc1ccccc1-n1nnnc1C1(NCCc2c(C)[nH]c3ccccc23)CCCCC1	0.49*
Cc1ccc(NC(=O)CN2C(=O)CN=C(c3ccccc3)c3cc(Br)ccc32)c(Cl)c1	0.79
COc1ccccc1-n1c(/C=C/c2ccc(N(C)C)cc2)nc2ccccc2c1=O	0.64
COc1ccc2[nH]c(C)c(CCNCc3nc[nH]c3C)c2c1	0.0075*
Cc1cccc(-n2c(/C=C/c3cccc(F)c3)nc3ccccc3c2=O)c1	1
